Inconclusive results are not listed. Where a call stands in place of a potency, no number is given. Active and inactive are the calls of the source. Calls come from the whole dose curve; as a rule, active = well fitted cell-killing curve with a large enough effect; inconclusive = small, poorly fitted or top-dose-only effect; inactive = no such curve, though single readings can be large or run the other way.
assay: qHTS of pediatric cancer cell lines to identify multiple opportunities for drug repurposing: Primary screen for NB-EBc1 cells (AID 1347095); details: NB-EBc1 neuroblastoma viability, CellTiter-Glo luminescence, 48 h; series mostly up to 46 µM
From the text: Drug repurposing or repositioning has been offered as a strategy for drug development in oncology programs. This approach has special potential for childhood cancers and other rare or orphan diseases, where the expected return on new drug development has been a disincentive to pharmaceuticals. […] In this project we exploit the poly-pharmacology of drugs to discover new indications via phenotypic screening of a panel of 19 well-characterized cell lines derived from solid tumors seen in children and adolescents. The goal is to identify approved drugs with previously unrecognized anticancer properties that has the potential to reveal new mechanisms and biological processes involved in carcinogenesis or drug resistance. We employed a titration-based paradigm (quantitative high-throughput screening or qHTS), where all compounds were tested at multiple concentrations for their effect on cell viability. Concentration-response curves (CRCs) were derived directly from the primary screen, and both potency and efficacy values were used to identify compounds with robust bioactivity profiles. We screened the NIH Chemical Genomics Center (NCGC) Pharmaceutical Collection (NPC) and Mechanism Interrogation Plate (MIPE) small molecule collections of approved and investigational compounds against these cell lines; and measured metabolically active cells after 48 hours of compound treatment as a proxy for cell viability. […] Assay Submitter: Nathalia J. Martinez, National Center for Advancing Translational Sciences, National Institutes of Health, Rockville, MD, USA; email: natalia.martinez@nih.gov Shen, M et al. Quantitative high-throughput phenotypic screening of pediatric cancer cell lines identifies multiple opportunities for drug repurposing. Oncotarget 2017 Dec 19;9(4):4758-4772. PMID 29435139.
The cells were obtained from University of North Carolina (UNC), Pediatric Preclinical Testing Program (PPT), and Coriell Institute (CI). qHTS cell viability assay: Cells were assayed in growth media at a density of 500-1,000 cells/well. Five microliters of cells were dispensed into 1,536-well, white, solid-bottom, TC-treated plates (Greiner Bio One) using a multidrop dispenser and incubated at 37 degrees C, 5% CO2, under a humidified atmosphere for 5 hours. Twenty-three nanoliters of compounds and controls (neutral control DMSO or positive control bortezomib at final concentration of 2.3 µM) were subsequently transferred by Kalypsys pintool. For primary screens, the MIPE collection was tested at 11-point dilutions (final concentrations range from 0.78 nM to 46 µM) and the NPC collection at 8-point dilutions (final concentrations range from 0.59 nM to 46 µM). Compounds tested in follow-up screens were assayed at 11-point dilutions. Cells were incubated for 48 hours, followed by addition of 3 µL of CellTiter-Glo (Promega). After a 15 min incubation at room temperature, samples were analyzed for luminescence intensity using a ViewLux High-throughput CCD imager equipped with clear filters.
Potency is the fitted concentration of half-maximal effect.

SMILES	Potency
CCCCC/C=C\C/C=C\CCCCCCCC(=O)NC(C)c1ccccc1 (stereo not given)	inactive
CC(C)CCCC(C)NCCC(C)C (stereo not given)	inactive
CO/N=C(\C(=O)O)c1csc(NC(=O)CCl)n1	inactive
c1ccc(C(O[C@H]2CCCN(CCc3ccc4c(c3)OCO4)C2)c2ccccc2)cc1	inactive
C[C@H]1NCc2cc(-c3ccc4c(=O)c(C(=O)O)cn(C5CC5)c4c3OC(F)F)ccc21	inactive
CCCC(=O)O[C@]1(C(=O)CC)CC[C@H]2[C@@H]3CCC4=CC(=O)CC[C@]4(C)[C@H]3[C@@H](O)C[C@@]21C	inactive
O=C1CC2(CCCC2)CC(=O)N1CCNCC1COc2ccccc2O1 (stereo not given)	inactive
CN(C)CCCOC1(Cc2ccccc2)CCCCCC1	inactive
CCN1C(=O)c2ccccc2C1Nc1ccc(OCCN2CCCCC2)cc1 (stereo not given)	inactive
C[N+]1(CC2COC(c3ccccc3)(c3ccccc3)O2)CCCCC1 (stereo not given)	inactive
CC(NC(CCc1ccccc1)C(=O)O)C(=O)N1C(=O)N(C)CC1C(=O)O (stereo not given)	inactive
C/C(=C(/OCCOc1ccc(Cl)cc1)c1ccc(Cl)cc1Cl)n1ccnc1	inactive
CCCCN(CCCC)C(C(N)=O)c1ccc(OC)cc1 (stereo not given)	inactive
CC(=O)/C=C/C=C1/C2CCC(C2)C1(C)C (stereo not given)	inactive
CC(CC1c2ccccc2CCc2ccccc21)CN(C)C (stereo not given)	inactive
CC(C)(C)NCC(O)COc1ccccc1OCC1CCCO1 (stereo not given)	inactive
COc1ccc(/C(C)=C/C(=O)O)c(OC)c1	inactive
COc1cc(S(N)(=O)=O)cc(C(=O)O)c1OC	inactive
Nc1c(I)cc(I)c(C(=O)N(CCC(=O)O)c2ccccc2)c1I	inactive
O=C(c1cc(O)c(O)c(O)c1)c1ccc(O)c(O)c1O	inactive

SMILES	Potency
O=C(OCC1(COC(=O)c2cccnc2)CCCC(COC(=O)c2cccnc2)(COC(=O)c2cccnc2)C1O)c1cccnc1	inactive
OCCc1ccccc1	inactive
CCOC(=O)[C@H](CCc1ccccc1)N[C@@H](C)C(=O)N(CC(=O)O)C1Cc2ccccc2C1	inactive
COc1cc2c(cc1OC)C(=O)CC2	inactive
O=C(CS(=O)Cc1ccco1)NC/C=C\COc1cc(CN2CCCCC2)ccn1 (stereo not given)	inactive
CC(C)C(=O)Nc1cccc(C(F)(F)F)c1	inactive
Oc1ccc(CCNCCCCCCNCCc2ccccc2)cc1O	inactive
CCC(=O)O[C@H]1[C@H](O[C@@H]2[C@@H](C)[C@H](O[C@H]3C[C@@](C)(OC)[C@@H](O)[C@H](C)O3)[C@@H](C)C(=O)O[C@H](CC)[C@@](C)(O)[C@H](O)[C@@H](C)C(=O)[C@H](C)C[C@@]2(C)O)O[C@H](C)C[C@@H]1N(C)C	inactive
C[C@H](CN1CCCC1)C(=O)c1ccc(C(F)(F)F)cc1	inactive
O=C(O)Cc1ccc(OCCNC[C@H](O)c2ccccc2)cc1	inactive
CCOC(=O)O[C@]1(C(=O)OCCl)CC[C@H]2[C@@H]3CCC4=CC(=O)C=C[C@]4(C)[C@H]3[C@@H](O)C[C@@]21C	inactive
COc1cc(NS(=O)(=O)c2ccc(N)cc2)nc(C)n1	inactive
COCCc1ccccn1	inactive
CN(C)C(=O)CNC(=O)Cc1ccccc1	inactive
O=C(Nc1ccc(Cl)cc1)Nc1ccc(Cl)c(Cl)c1	23.7 µM (active)
CCc1cccc2c(CCO)c[nH]c12	inactive
O=C1CC[C@H](C(=O)N2CCCCC2)N1	inactive
COc1cc(C(=O)NC2CCCNC2)cc(OC)c1OC (stereo not given)	inactive
CO/N=C(/C(=O)N[C@@H]1C(=O)N2C(C(=O)O)=C(Cn3nnc(C)n3)CS[C@H]12)c1csc(N)n1	inactive
CN1CCCN=C1/C=C/c1cccs1	inactive

From PubChem BioAssay (NCATS)
